Experimental findings from PubChem BioAssay are described below.

Assay [1] can be described thus: reducers of polyQ inclusions in PC12 cells, cell-based, NGF-treated PC12, GFPQ80 (AID 1614).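 Also: lower means fewer inclusions and 0 means no inclusions at all.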 Particulars: PC12 NGF-treated GFP-polyQ80 inclusion reduction.
Assay [2] is described as follows: circadian clock period modulators, cell-based, LOPAC library, luminescence reporter (AID 2774).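 Also: values are relative to mean of DMSO wells on each plate.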 The note with it: circadian reporter cells, at 7 µM, actives lie on both sides.
The test system of assay [3] is Hepatitis C virus NS3 helicase. The experiment in a line: HCV NS3 helicase inhibitors, primary screen, biochemical, fluorescence polarization, LOPAC1280 library (AID 687035; in the data active = inhibition above about 37%). Particulars: Purified HCV NS3 helicase, Cy5-dT15 ssDNA binding fluorescence polarization; stronger effect = higher value; concentration not given here. On the technique in general: Fluorescence polarisation rises when a labelled molecule tumbles more slowly, as on binding a larger partner.

The nature of assay [4]: Cy5 fluorescence quenching or enhancement artefacts, artefact control for HCV NS3 helicase inhibitor project, biochemical, LOPAC1280 (AID 687037). The note with it: Cy5-DNA-NS3h complex fluorescence interference counterscreen. In general terms: A counterscreen serves to expose hits that act by an unwanted route or on another target.
The subject of assay [5] is Aerobactin synthetase IucA (Klebsiella pneumoniae). Briefly: IucA aerobactin synthetase inhibitors, biochemical, Tocris library, absorbance (AID 1345561).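 Also: 100% = enzyme without compound and 0% = no enzyme.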 The note with it: purified IucA enzyme assay, absorbance (OD) read-out; stronger effect = lower value;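 tested at 8 µM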.
The nature of assay [6]: growth inhibition of DIPG glioma cells, dose response, cell-based, SU-DIPG-XVII, MIPE5.0, CellTiter-Glo, qHTS (AID 1347060; cut-off not given, nearly all actives have AC50 up to about 26 µM;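 as to AC50: cells exposed to compound for 48 hours before viability readout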). The note with it: SU-DIPG-XVII viability, CellTiter-Glo ATP luminescence. In general terms: In ATP-based viability assays light output follows the ATP content of the culture.
The nature of assay [7]: growth inhibition of DIPG glioma cells, dose response, cell-based, SU-DIPG-IV, MIPE4.0, CellTiter-Glo, qHTS (AID 1347063; cut-off not given, nearly all actives have AC50 up to about 30 µM;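 also: compound exposure lasted 48 hours before the viability readout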). Particulars: SU-DIPG-IV viability, CellTiter-Glo ATP luminescence.
Assay [8] can be described thus: viability loss in pontine glioma line – cell-based, SU-DIPG-XXV, MIPE5.0, CellTiter-Glo, qHTS, dose response (AID 1347065; cut-off not given, nearly all actives have AC50 up to about 26 µM;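 also: cells exposed to compound for 48 hours before ATP readout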). The note with it: CellTiter-Glo ATP luminescence.
Assay [9] is described as follows: SU-DIPG-VI glioma cell viability, MIPE4.0 library, CellTiter-Glo luminescence, qHTS (AID 1347066; cut-off not given, nearly all actives have AC50 up to about 30 µM;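 also: cells exposed to compound for 48 hours before readout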). The note with it: CellTiter-Glo ATP luminescence.
A short description of assay [10]: JHH-DIPG-1 glioma cell viability, MIPE5.0 library, CellTiter-Glo luminescence, qHTS (AID 1347067; cut-off not given, nearly all actives have AC50 up to about 26 µM;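 also: cells exposed to compound for 48 hours before readout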). The note with it: JHH-DIPG-1 glioma viability, CellTiter-Glo ATP luminescence.
A short description of assay [11]: SU-DIPG-XXV glioma cell viability, MIPE5.0 library, qHTS (AID 1347068; cut-off not given, nearly all actives have IC50 up to about 30 µM;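 as to IC50: cells exposed to compound for 48 hours before viability readout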).
A short description of assay [12]: phospholipid biosynthesis inhibitors in animal cells, primary screen, cell-based, LOPAC library, screen 4 (AID 1347384). Particulars: phospholipid biosynthesis inhibition screen, at 10 µM.
Assay [13] can be described thus: hESC survival regulators, cell-based (AID 493140).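 Also: cells exposed to compounds for four days before counting.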 The note with it: human embryonic stem cell survival screen; stronger effect = higher value.
Assay [14] is described as follows: growth inhibition of DIPG glioma cells, dose response, cell-based, SU-DIPG-XIII, MIPE4.0, CellTiter-Glo, qHTS (AID 1347061; cut-off not given, nearly all actives have AC50 up to about 37 µM;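 also: cells exposed to compound for 48 hours before readout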). Particulars: SU-DIPG-XIII viability, CellTiter-Glo ATP luminescence.

Molecules are shown by their SMILES. Records with an inconclusive call do not appear. The source made the active and inactive calls. Unless noted, no rule for the calls is given here.

In assay [1], `COc1cc(OC)c2ccc(=O)oc2c1` displayed an inclusion score of 2.
What is called inhibition is the change of the read-out against control, counted positive when it falls. As usually defined, the remaining activity is the signal under treatment as a percentage of the control signal. In assay [1], `NC(=O)c1cccc(N)c1` registered an inclusion score of 2. In addition, the period change in assay [2] is 0.16 h (inactive). The inhibition in assay [3] was 0% (inactive). Besides, the fluorescence ratio (interference) in assay [4] was 1 (inactive). Further, the remaining activity in [5] was 96.2% (inactive). Further, the molecule was classed as inactive in assay [6], in [7], in assay [8], in assay [9], in assay [10] and in assay [11]. In assay [12], the call was inactive.
Consider `O=c1[nH]c2cc(Cl)c(Cl)cc2[nH]c1=O`, for which the period change in [2] was 0.15 h (inactive).
Take `NC1(C(=O)O)CCCC1`: the inclusion score in [1] was 2.
The same measure, in the same setting: then `O=C(O)c1cc(=O)c2cccc(O)c2[nH]1`, with 1.
For `CCCC(=O)Nc1ncnc2c1ncn2[C@@H]1O[C@@H]2COP(=O)(O)O[C@H]2[C@H]1OC(=O)CCC`, the remaining activity in assay [5] is 106% (inactive).
In [1], `CON` displayed an inclusion score of 2.
Same read-out and setting: the result for `NC1=NCCN1CC(=O)O` reads 2.
Turning to `C[C@]12CCC3c4ccc(OS(=O)(=O)O)cc4CCC3C1CC[C@H]2O` (stereo partly drawn), the inclusion score in assay [1] was found to be 2.
Consider `CCN1CCCC1CNC(=O)c1cc(S(N)(=O)=O)ccc1OC` (stereo not drawn), for which, in [1], the inclusion score worked out at 1.5. Moreover, the period change in assay [2] is -0.06 h (inactive). Further, in assay [13], the survival was 17.8 (inactive). In addition, the inhibition in assay [3] is -1% (inactive). For the same molecule, the fluorescence ratio (interference) in [4] was 1.1 (inactive). The remaining activity in [5] was 107% (inactive). In addition, the outcome in assay [14] and in assay [12] was inactive.
With `C=NC(C(=O)NC1C(=O)N2C1SC(C)(C)C2C(=O)O)c1ccccc1` (stereo not drawn), the inclusion score in assay [1] is 2.
On to `O=C(O)c1cc([N+](=O)[O-])ccc1NCCCc1ccccc1`, for which, in assay [1], the inclusion score was found to be 2. In addition, the period change in assay [2] was 0.025 h (inactive). The inhibition in assay [3] is -4% (inactive). Also, in assay [4], the fluorescence ratio (interference) was 1 (inactive). The remaining activity in [5] is 93.2% (inactive). The call in assay [12] was inactive.
Turning to `NC(Cn1ccc(=O)c(O)c1)C(=O)O` (stereo not drawn), in assay [1], the inclusion score worked out at 2. For the same molecule, the survival in assay [13] is 11.3 (inactive).
By AC50 is commonly meant the concentration giving half of the maximal activity seen. What is called IC50 is the concentration at which inhibition is half-maximal. Turning to `C[C@@]12C(=O)OC(=O)[C@]1(C)[C@H]1CC[C@@H]2O1`, the remaining activity in assay [5] is 119% (inactive). Further, the AC50 in [6] was 2630 nM (active); in assay [8], 1860 nM (active); in assay [10], 2350 nM (active). In addition, in assay [11], the IC50 was 2950 nM (active).
As to `CC(CCc1ccc(O)cc1)NCCc1ccc(O)c(O)c1` (stereo not drawn), the period change in [2] was 0.025 h (inactive). For the same molecule, the survival in assay [13] was 15.4 (inactive). The inhibition in assay [3] is -1% (inactive). The fluorescence ratio (interference) in [4] was 1 (inactive). The remaining activity in assay [5] was 94.6% (inactive). In addition, the outcome in [14], in assay [7] and in assay [12] was inactive.
Consider `COc1cc(C)c2c(=O)cc(-c3ccccc3)oc2c1`, for which, in [1], the inclusion score is 1.
The same measure, in the same setting: then `CC(=O)N[C@@H]1[C@@H](O)[C@H](O)[C@@H](CO)O[C@H]1O`, with 2; and `COc1c(OC)c2occc2c2oc(=O)ccc12`, with 2.
As for `COc1c2ccoc2nc2c(OC)c(OCC(O)C(C)(C)O)ccc12` (stereo not drawn), the survival in assay [13] was 4.17 (inactive).
Take `CCOC(=O)C1=C(O)C(=O)N(Cc2ccccc2)C1`: the remaining activity in assay [5] was 101% (inactive). Further, the call in assay [6], in assay [7], in [8], in [9], in assay [10] and in [12] was inactive.
`O=c1c(-c2ccc(O)cc2)coc2cc(O)ccc12` gave an inclusion score in assay [1] of 2. Besides, in assay [2], the period change is 0.115 h (inactive). Further, in assay [13], the survival was 70.6 (inactive). The inhibition in assay [3] was -4% (inactive). Besides, the fluorescence ratio (interference) in [4] was 1 (inactive). For the same molecule, the remaining activity in assay [5] was 111% (inactive). Besides, the result in assay [14], in assay [7], in assay [9], in [10], in assay [11] and in [12] was inactive.
With `COc1ccc([C@@H]2CC(=O)c3c(O)cc(O[C@@H]4O[C@H](CO[C@@H]5O[C@@H](C)[C@H](O)[C@@H](O)[C@H]5O)[C@@H](O)[C@H](O)[C@H]4O)cc3O2)cc1O`, the outcome in assay [6], in assay [7], in assay [8], in assay [9], in assay [10] and in [11] was inactive. Further, the AC50 in [14] is 14800 nM (active).
Take `C[C@H]1C[C@H]2[C@@H]3CCC4=CC(=O)C=C[C@]4(C)[C@@]3(F)[C@@H](O)C[C@]2(C)[C@@]1(O)C(=O)CO`: the survival in assay [13] was 9.67 (inactive). Further, the molecule was called inactive in [14], in [7] and in assay [9].
As for `CC(C)(O)CC[C@@H](O)[C@](C)(O)[C@H]1CC[C@@]2(O)C3=CC(=O)[C@@H]4C[C@@H](O)[C@@H](O)C[C@]4(C)[C@H]3CC[C@]12C`, the result in assay [6], in assay [7], in assay [8], in assay [9], in assay [10] and in assay [11] was inactive.
For the molecule `O=C(O)C1=CCCNC1`, in [2], the period change was 0.125 h (inactive). For the same molecule, in assay [3], the inhibition was -3% (inactive). Besides, the fluorescence ratio (interference) in assay [4] was 1 (inactive). Also, in [5], the remaining activity was 107% (inactive). For the same molecule, the molecule was called inactive in [12].
In the case of `C=C(C)[C@@H]1CC[C@]2(C(=O)O)CC[C@]3(C)[C@H](CC[C@@H]4[C@@]5(C)CC[C@H](O)C(C)(C)[C@@H]5CC[C@]43C)[C@@H]12`, the survival in assay [13] was 9.75 (inactive). Besides, the AC50 in assay [6] was 20900 nM (active); in assay [8], 14800 nM (active). The call in [14], in [7], in assay [9], in assay [10] and in assay [11] was inactive.
For `O=C1c2c(O)cccc2[C@H]([C@@H]2O[C@H](CO)[C@@H](O)[C@H](O)[C@H]2O)c2cc(CO)cc(O)c21`, the call in assay [14] and in assay [9] was inactive.
Consider `COc1ccc(-c2cc(=O)c3c(O)cc(O[C@@H]4O[C@H](CO[C@@H]5O[C@@H](C)[C@H](O)[C@@H](O)[C@H]5O)[C@@H](O)[C@H](O)[C@H]4O)cc3o2)cc1O`, for which the molecule was classed as inactive in assay [6], in [7], in [8], in assay [9], in assay [10] and in assay [11].
With `COc1cccc(OC)c1OCCNCC1COc2ccccc2O1` (stereo not drawn), in assay [2], the period change was 0.335 h (inactive). For the same molecule, the inhibition in [3] was -1% (inactive). In addition, in assay [4], the fluorescence ratio (interference) was 1 (inactive). Further, the remaining activity in assay [5] was 108% (inactive). For the same molecule, the result in assay [12] was inactive.
On to `O=C(O)Cc1nn(Cc2ccc(Br)cc2F)c(=O)c2ccccc12`, for which the remaining activity in assay [5] was 92.7% (inactive).
Turning to `O=C(/C=C/c1ccc(O)c(O)c1)O[C@H](Cc1ccc(O)c(O)c1)C(=O)O`, the remaining activity in [5] is 105% (inactive).
